Screening data: PubChem BioAssay, several laboratories
BH1578 lux ind: induces V. cholerae light production without autoinducers | V. cholerae BH1578 lux reporter, luminescence, 6 h | hit rate 0.16% among 350,000 | AID 588436 | activation, % at 18.7 µM; in the data active means activation mostly above about 9.7%, no sharp cut-off; inconclusive means no clear call, values can overlap the other calls; inactive means mostly below about 3.7%
Bead autofluor: counter-screen for toxin protease inhibitors: compound fluorescence; hit rate 3.1% among 360,000; AID 624483; compound autofluorescence counterscreen, microsphere flow cytometry; stronger effect = higher value; fluorescence intensity (concentration not given with the values); in the data active means fluorescence intensity above about 16000; inconclusive means no clear call, values can overlap the other calls
BoNT A protease: inhibitors of Botulinum neurotoxin A light chain protease | multiplex microsphere protease substrate cleavage, flow cytometry | inhibition, % at 10 µM | hit rate 0.17% among 360,000 | AID 588499; further: plate controls were buffer without enzyme for full effect and enzyme alone for no effect
BoNT-F LC inh: BoNT F light chain protease inhibition; Multiplex microsphere protease cleavage assay, flow cytometry; hit rate 0.22% among 360,000; inhibition, % at 10 µM; in the data active means inhibition above about 35%, passing the limit was not always enough; inconclusive means no clear call, values can overlap the other calls; further: plate controls were buffer without enzyme for full effect and enzyme alone for no effect
Anthrax LF prot: anthrax lethal factor protease inhibition | inhibition, % at 10 µM | multiplex microsphere protease cleavage assay, LF | hit rate 0.12% among 360,000; further: plate controls were buffer without enzyme for full effect and enzyme alone for no effect
Target sequence (P15917 whole entry, looked up): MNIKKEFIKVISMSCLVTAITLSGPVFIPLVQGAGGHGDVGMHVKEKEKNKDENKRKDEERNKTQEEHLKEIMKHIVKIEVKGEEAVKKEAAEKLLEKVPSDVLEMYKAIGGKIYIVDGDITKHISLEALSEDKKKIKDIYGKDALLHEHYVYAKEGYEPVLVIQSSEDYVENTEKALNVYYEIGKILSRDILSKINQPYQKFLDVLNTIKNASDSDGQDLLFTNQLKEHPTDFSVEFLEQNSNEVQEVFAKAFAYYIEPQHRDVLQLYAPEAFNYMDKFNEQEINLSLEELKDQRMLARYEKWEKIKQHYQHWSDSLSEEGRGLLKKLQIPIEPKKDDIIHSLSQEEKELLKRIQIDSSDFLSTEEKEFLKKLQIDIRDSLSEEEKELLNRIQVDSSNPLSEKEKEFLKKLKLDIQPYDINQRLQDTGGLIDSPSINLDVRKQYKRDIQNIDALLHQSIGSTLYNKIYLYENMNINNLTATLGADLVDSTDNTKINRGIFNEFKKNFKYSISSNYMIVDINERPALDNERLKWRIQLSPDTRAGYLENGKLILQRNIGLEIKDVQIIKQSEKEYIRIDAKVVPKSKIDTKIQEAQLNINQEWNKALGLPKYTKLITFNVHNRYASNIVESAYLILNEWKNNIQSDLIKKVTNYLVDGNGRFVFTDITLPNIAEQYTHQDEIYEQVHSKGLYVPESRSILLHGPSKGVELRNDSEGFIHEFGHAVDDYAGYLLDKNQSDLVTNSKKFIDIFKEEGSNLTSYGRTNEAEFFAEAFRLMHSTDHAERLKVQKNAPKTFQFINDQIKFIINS
MazF activator: MazEF (E. coli) toxin RNase activation | FAM/BHQ RNA-DNA oligo cleavage fluorescence, 5 h | hit rate 0.32% among 350,000 | activation, % at 20 µM; in the data active means activation above about 50%
Starred values were filed as active, the others as inactive; i = inactive; ? = inconclusive; · = no result shown; ! = not confirmed by another sample. Shown are actives, neighbours in structure and some others; about 3.9% of the full set was active somewhere. Unless noted, no stated cut-off is given here; in the data, active means inhibition above about 30%; inconclusive means no clear call, values can overlap the other calls; inactive means below that.

SMILES	BH1578 lux ind	Bead autofluor	BoNT A protease	BoNT-F LC inh	Anthrax LF prot	MazF activator
CCN(CC)CCN1C(=O)c2ccccc2NC1c1ccc(C)cc1 (centres undefined)	i	23099*	?	2	-4	7
CCOC(=O)c1ccc(S(=O)(=O)Nc2cc(C(C)(C)C)no2)cc1	2	24179*	-2	0	-2	3
COCCNC(=O)CSc1nc2ccccc2c(=O)n1-c1cccc(OC)c1	0	21564*	-4	-6	0	7
CC1CCC(NC(=O)Cn2c(=O)[nH]c3ccsc3c2=O)CC1 (centres undefined)	0	?	?	?	?	2
CC(=O)CC(=O)Nc1ccc(C(N)=O)cc1	0	3528	0	-2	-2	3
Cc1nn(C)cc1/C=C/C(=O)c1cccs1	-1	9107	1	1	-6	5
COc1ccc(Cl)cc1N/C(N)=N/c1nc(CSc2ccc(C)cc2)cc(=O)[nH]1	i	23248*	1	-2	-1	-5
N/C(=N\OC(=O)c1ccc(Br)cc1)c1cccc([N+](=O)[O-])c1	i	4187	1	?	7	5
Nc1ccn([C@@H]2O[C@H](CNCc3ccc(C#CCCO)cc3)[C@@H](O)[C@H]2O)c(=O)n1	-1	3804	0	-3	-4	-14
CCN(CC)S(=O)(=O)c1cccc(NC(=O)Nc2cccc(C(F)(F)F)c2)c1	i	21515*	-6	-11	-4	6
COc1ccccc1CCC(=O)Oc1ccccc1C#N	-4	6046	1	4	-1	1
COc1ccc(NC(=O)c2oc3ccccc3c2NC(=O)C2CC2)cc1	i	20675*	4	5	1	8
Cc1c(C(=O)N2CCOCC2)oc2c1C(=O)CC(C)(C)C2	i	8234	0	-5	3	9
Cc1ccc(S(=O)(=O)/C(C#N)=C/c2c(N3CCC(C(N)=O)CC3)nc3c(C)cccn3c2=O)cc1	·	8291	3	10	12	-12
CC(C)c1ccc(CN2CCC2(C)C(=O)Nc2cccc(Oc3ccccc3)c2)cc1 (centres undefined)	0	3991	0	-7	0	·
Cc1nc(-c2c(C(F)(F)F)noc2-c2ccc(O)cc2O)cs1	0	17928*	?	-9	-2	-1
COC(=O)c1ccc(CSc2nc3scc(-c4cccs4)c3c(=O)[nH]2)o1	i	20323*	?	4	1	4
Cc1ccc2c(COC(=O)c3ccccc3Br)cc(=O)oc2c1	0	5271	1	-3	0	31
Cc1ccc(C(=O)Nc2c(C)n(C)n(-c3ccccc3)c2=O)cc1S(=O)(=O)N1CCOCC1	i	2306	1	4	0	0
COc1ccc2c(c1)S/C(=C\C(=O)c1ccncc1)N2C	0	2915	3	-32	-11	141*
O=C(NCc1cccs1)c1ccccc1[N+](=O)[O-]	0	2552	0	-6	0	-12
CC(C)(C)c1cnnn1-c1ccc(C=O)cc1	0	24224*	-3	-4	-4	2
Cc1cc2ncn(/N=C/c3cccnc3)c2cc1C	i	4414	0	16	-3	-3
COc1ccccc1N1CCN(CCN2C(=O)CC(=C3c4ccccc4-c4ccccc43)C2=O)CC1	·	·	·	·	·	-4
O=C(NC1CCCC1)c1ccc(CSCc2ccccc2F)o1	0	23171*	2	0	1	-5
SMILES	BH1578 lux ind	Bead autofluor	BoNT A protease	BoNT-F LC inh	Anthrax LF prot	MazF activator
COc1ccc(NC(=O)CNC(c2ccccc2)c2ccccc2)cc1Cl	-1	4121	-3	-24	4	15
CCn1c(SCC(=O)Nc2ccc(C(=O)OC)cc2)nnc1-c1cccs1	-1	8815	-1	-14	-8	5
C/C(N)=C(/C#N)C(=O)CSc1nnc(Nc2cccc(C)c2)s1	0	17498*!	0	0	0	-14
Cc1cc(OCCCC(=O)NCCc2ccccn2)ccc1Cl	0	3979	1	5	-2	60*
CCOc1ccc(CN2CCC(=O)NC2=O)cc1	i	17829*	6	4	-9	6
Cc1cccc(OCC(=O)NNc2c3ccccc3nc3ccccc23)c1	i	21560*	2	0	-3	-3
Cc1ccc(S(=O)(=O)Nc2nc(C)c(NC(=O)OCCCl)s2)cc1	i	21860*	-5	-7	-3	-2
NC(=O)CSc1nnc(-c2ccc(S(=O)(=O)N3CCCC3)cc2)n1Cc1ccco1	i	19668*	4	3	0	-4
CCCCCCCN1C2=NCCCN2c2ccccc21	i	4584	0	-3	0	926*
O=C(CSc1cc(Cl)ccc1Cl)NCC1CCCO1 (centres undefined)	0	22708*	1	0	-1	-2
CC(Cc1ccccc1)NC(=S)CN1CCCC1=S (centres undefined)	i	4069	?	?	-5	4
Cc1cc2ccccc2c(=O)n1CC(=O)N1CCN(c2cccc(Cl)c2)CC1	7	2807	0	-5	-2	11
COc1ccc(OCCNc2cc(N3CCCCC3)ccc2[N+](=O)[O-])cc1	i	2997	-2	-24	-11	-2
Cc1nn(CC(O)c2ccccc2)c(C)c1Br (centres undefined)	i	21421*	-2	0	0	3
O=C(Cc1ccc(Cl)cc1)Nc1ccccc1N1CCN(C(=O)c2ccccc2)CC1	0	5550	2	1	4	-7
CCOc1nc(NCCc2ccc(OC)c(OC)c2)nc(N2CCN(c3ccc(OC)cc3)CC2)n1	i	23445*	-1	-1	-2	10
c1ccc(-n2ncc3c(NCCCN4CCOCC4)ncnc32)cc1	i	18090*	-5	-10	-2	4
O=C(/C=C/c1cccs1)Nc1nc(-c2ccccc2)cs1	-5	22955*	1	2	-4	9
O=C(O)c1cc[c]([Hg][Cl])cc1	i	9321	60*	-4	-22	-12
Cn1c(=S)n(CCC(=O)O)c2ccccc21	0	4560	-1	-4	1	14
O=C1c2ccccc2C(=O)N1CCc1nc(-c2ccccn2)no1	-2	21427*	5	5	-4	0
CC(C)c1ccc(CN(C(=O)c2cc3ccccc3oc2=O)C2CCS(=O)(=O)C2)cc1 (centres undefined)	0	21498*	?	5	-12	-1
COc1ccc(C(=O)CSc2nnc(CN3CCCCC3)n2-c2ccc(Cl)cc2)cc1OC	0	2770	0	-5	0	3
